Results as given in PubChem BioAssay (NCATS).
Inconclusive results are not listed. Where a call stands in place of a potency, no number is given. Values without a mark were called inactive. Active and inactive are the calls of the source. Calls come from the whole dose curve; as a rule, active = well fitted curve in the direction sought with a large enough effect; inconclusive = small, poorly fitted or top-dose-only effect, or another doubt; inactive = no such curve, though single readings can be large; an effect the other way counts as inactive or inconclusive.

Columns and labels:
[1] = Quantitative highthroughput screen to assess conditional lethalithy of NOMO1 cells grown in RPMI1640 with untreated serum (RPMI+s) (AID 1963876); note: nearly all actives have a fitted effect of over 35% in size
Procedure, shortened: (§1)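 Each medium arm—HPLM with 10% dialyzed FBS, or RPMI1640 with 5 mM glucose and 10% untreated or dialyzed FBS—was screened against an 11-point, 3-fold compound titration for 48 h at 37 °C, with CellTiter-Glo luminescence as endpoint.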

[2] = Quantitative highthroughput screen to assess conditional lethalithy of NOMO1 cells grown in RPMI1640 with dialyzed fetal bovine serum (RPMI+ds) (AID 1963877); note: nearly all actives have a fitted effect of over 30% in size; for viability: series mostly up to about 46 µM
Procedure, shortened: as §1

[3] = Quantitative highthroughput screen to assess conditional lethalithy of NOMO1 cells grown in Human Plasma-Like Medium with dialyzed fetal bovine serum (HPLM+ds) (AID 1963878); note: nearly all actives have a fitted effect of over 35% in size
Procedure, shortened: as §1

[4] = Quantitative highthroughput screen to assess conditional lethalithy of P12 Ichikawa cells grown in Human Plasma-Like Medium with dialyzed fetal bovine serum (HPLM+ds) (AID 1963879); conditions: Potency: viability; note: nearly all actives have a fitted effect of over 35% in size; for viability: series mostly up to about 46 µM
Procedure, shortened: as §1

[5] = Quantitative highthroughput screen to assess conditional lethalithy of P12 Ichikawa cells grown in RPMI1640 with dialyzed fetal bovine serum (RPMI+ds) (AID 1963880); conditions: Potency: P12-Ichikawa viability; note: nearly all actives have a fitted effect of over 35% in size
Procedure, shortened: as §1

[6] = Quantitative highthroughput screen to assess conditional lethalithy of P12 Ichikawa cells grown in RPMI1640 with untreated serum (RPMI+s) (AID 1963881); conditions: Potency: viability; note: nearly all actives have a fitted effect of over 35% in size; for viability: series mostly up to about 46 µM
Procedure, shortened: as §1

[7] = Quantitative highthroughput screen to assess conditional lethalithy of SEM cells grown in Human Plasma-Like Medium with dialyzed fetal bovine serum (HPLM+ds) (AID 1963882); note: nearly all actives have a fitted effect of over 35% in size; for viability: series mostly up to about 46 µM
Procedure, shortened: as §1

[8] = Quantitative highthroughput screen to assess conditional lethalithy of SEM cells grown in RPMI1640 with unreated serum (RPMI+s) (AID 1963883); note: nearly all actives have a fitted effect of over 35% in size
Procedure, shortened: as §1

[9] = Quantitative highthroughput screen to assess conditional lethalithy of SEM cells grown in RPMI1640 with dialyzed fetal bovine serum (RPMI+ds) (AID 1963884); note: nearly all actives have a fitted effect of over 35% in size; for viability: series mostly up to about 46 µM
Procedure, shortened: as §1
Potency is the fitted concentration of half-maximal effect.

Row | SMILES | Potency [1] | Potency [2] | Potency [3] | Potency [4] | Potency [5] | Potency [6] | Potency [7] | Potency [8] | Potency [9]
1 | CC(C=CC1=C(C)CCCC1(C)C)=CC=CC(C)=CC(=O)Nc1ccc(O)cc1 | 30300 nM (active) | 17100 nM (active) | 15200 nM (active) | 6050 nM (active) | 2700 nM (active) | 6050 nM (active) | 3400 nM (active) | 6050 nM (active) | 3030 nM (active)
2 | CC(=O)OCC(=O)[C@@]1(O)CC[C@H]2[C@@H]3CCC4=CC(=O)CC[C@]4(C)[C@@H]3C(=O)C[C@@]21C | inactive | inactive | inactive | inactive | inactive | inactive | inactive | inactive | inactive
3 | CC(=O)O[C@H]1C[C@@H]2CC[C@H]3[C@H]4C[C@H]([N+]5(C)CCCCC5)[C@@H](OC(C)=O)[C@@]4(C)CC[C@@H]3[C@@]2(C)C[C@H]1N1CCCCC1 | inactive | inactive | inactive | inactive | inactive | inactive | inactive | inactive | inactive
4 | CCC[C@@H](NC(=O)[C@@H]1[C@H]2CCC[C@@H]2CN1C(=O)[C@@H](NC(=O)[C@@H](NC(=O)c1cnccn1)C1CCCCC1)C(C)(C)C)C(=O)C(=O)NC1CC1 | inactive | inactive | inactive | inactive | inactive | inactive | inactive | inactive | inactive
5 | O=C(O)C(=O)Nc1cccc(C2=NN=N[N]2)c1 | inactive | inactive | inactive | inactive | inactive | inactive | inactive | inactive | inactive
6 | C=C1C(=O)O[C@H]2[C@@H]1CCC(C)=CCC[C@@]1(C)O[C@@H]21 | 4690 nM (active) | 5900 nM (active) | 2350 nM (active) | 2350 nM (active) | 2350 nM (active) | 2640 nM (active) | 1320 nM (active) | 833 nM (active) | 1480 nM (active)
7 | COc1ccc2c(c1)CC[C@H]1[C@@H]2CC[C@]2(C)[C@@H](NCCCCCCN3C(=O)C=CC3=O)CC[C@H]12 | inactive | inactive | inactive | inactive | inactive | inactive | inactive | inactive | inactive
8 | O=C(C[C@@H]1CC=CCCC(=O)O[C@H](c2ccccc2)CNC1=O)NCc1ccc(Cl)cc1 | inactive | inactive | inactive | inactive | inactive | inactive | inactive | inactive | inactive
9 | O=C1NC(=O)C(=Cc2ccc(-c3ccc(F)cc3)o2)S1 | inactive | inactive | inactive | inactive | inactive | inactive | inactive | inactive | inactive
10 | NC[C@@H]1O[C@@H](O[C@H]2[C@@H](O)[C@H](O[C@@H]3[C@@H](O)[C@@H](N)C[C@H](N)[C@H]3O[C@H]3O[C@H](CN)[C@@H](O)[C@@H](O)[C@H]3N)O[C@H]2CO)[C@H](N)[C@@H](O)[C@@H]1O | inactive | inactive | inactive | inactive | inactive | inactive | inactive | inactive | inactive
11 | COc1cccc2c1C(=O)c1c(O)c3c(c(O)c1C2=O)C[C@@](O)(C(C)=O)C[C@H]3O[C@H]1C[C@H](N)[C@H](O)[C@H](C)O1 | 264 nM (active) | 235 nM (active) | 264 nM (active) | 264 nM (active) | 209 nM (active) | 209 nM (active) | 83.3 nM (active) | 46.9 nM (active) | 83.3 nM (active)
12 | CCC(CC)[C@H](NC(C)=O)[C@@H]1[C@H](O)[C@@H](C(=O)O)C[C@@H]1N=C(N)N | inactive | inactive | inactive | inactive | inactive | inactive | inactive | inactive | inactive
13 | C[C@@H]1[C@H](O)[C@@H](C)C=CC=CC=CC=CC=CC=CC=C[C@H](O[C@@H]2O[C@H](C)[C@H](O)[C@H](N)[C@@H]2O)C[C@@H]2O[C@](O)(C[C@@H](O)C[C@@H](O)[C@H](O)CC[C@@H](O)C[C@@H](O)CC(=O)O[C@H]1C)C[C@H](O)[C@@H]2C(=O)O | inactive | inactive | inactive | inactive | inactive | inactive | inactive | inactive | inactive
14 | NC(=O)c1ncn([C@@H]2O[C@H](CO)[C@@H](O)[C@@H]2O)c1O | inactive | inactive | inactive | inactive | inactive | inactive | inactive | inactive | inactive
15 | NC1CCC(Nc2nc(Nc3ccc(C(=O)N4CCCCC4)cc3)c3ncn(-c4cccc(F)c4)c3n2)CC1 (configuration not stated) | inactive | inactive | inactive | inactive | inactive | inactive | inactive | inactive | inactive
16 | CC1(C)Cc2c(-c3ccccc3)c(-c3ccc(Cl)cc3)c(CC(=O)O)n2C1 | inactive | inactive | inactive | inactive | inactive | inactive | inactive | inactive | inactive
17 | C[C@H](NC(=O)C(C#N)=Cc1cccc(Br)n1)c1ccccc1 | 2640 nM (active) | 3320 nM (active) | 1870 nM (active) | 1480 nM (active) | 2350 nM (active) | 2350 nM (active) | 1320 nM (active) | 935 nM (active) | 1320 nM (active)
18 | CC(C)(C)[N+]([O-])=Cc1ccc(S(=O)(=O)O)cc1S(=O)(=O)O | inactive | inactive | inactive | inactive | inactive | inactive | inactive | inactive | inactive
